Results published in PubChem BioAssay AID1619 (SRMLSC, 2009).
Screen size: about 220,000 compounds; about 830 (0.38%) were called active.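 How the source made its calls: active means compound inhibiting the enzyme by more than half at any dose during confirmatory dose-response retesting; inconclusive means strong single-dose inhibitors picked by rank but not retested; inactive means the rest.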 The list is a sample of the results. Potency and affinity values are given separately.

Biological target: Leucine aminopeptidase (Plasmodium falciparum (isolate 3D7)) (UniProt Q8IL11)
Test: P. falciparum M17LAP inhibitors, primary screen, biochemical, fluorogenic H-Leu-NHMec substrate, 1536-well (AID 1619);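 further: plate controls were full reaction with DMSO carrier for no effect and no enzyme background for full effect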
Details: recombinant M17LAP, H-Leu-NHMec fluorogenic kinetic assay; at 30 µM; stronger effect = higher value

Leucine aminopeptidase (Plasmodium falciparum (isolate 3D7)), sequence (Q8IL11 whole entry, looked up): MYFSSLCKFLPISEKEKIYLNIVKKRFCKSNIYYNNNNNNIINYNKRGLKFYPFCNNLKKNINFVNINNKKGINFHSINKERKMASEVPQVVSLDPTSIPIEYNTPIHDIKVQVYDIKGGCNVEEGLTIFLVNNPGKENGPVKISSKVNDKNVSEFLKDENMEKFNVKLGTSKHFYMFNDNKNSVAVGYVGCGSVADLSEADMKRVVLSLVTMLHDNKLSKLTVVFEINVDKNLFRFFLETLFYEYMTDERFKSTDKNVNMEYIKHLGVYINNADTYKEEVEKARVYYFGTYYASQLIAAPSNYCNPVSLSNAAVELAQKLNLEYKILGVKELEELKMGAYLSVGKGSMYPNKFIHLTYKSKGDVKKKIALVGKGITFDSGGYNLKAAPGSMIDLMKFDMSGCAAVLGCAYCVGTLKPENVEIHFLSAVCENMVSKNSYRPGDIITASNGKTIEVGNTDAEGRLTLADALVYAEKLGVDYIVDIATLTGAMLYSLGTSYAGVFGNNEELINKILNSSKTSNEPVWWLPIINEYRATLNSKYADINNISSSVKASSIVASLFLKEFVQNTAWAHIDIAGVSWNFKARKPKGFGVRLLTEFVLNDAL

inhibition, inactive:
NC(=O)COc1ncn(-c2ccccc2)n1 1.05%
CC(=O)COc1ncn(-c2ccccc2)n1 42.4%
CCCCC(=O)Nc1nnc(-c2ccc(OC)cc2)s1 4.4%
O=C(CN1C(=O)NC2(CCCC2)C1=O)OCc1cc(=O)n2cc(Br)ccc2n1 -0.9%
O=C1CCCCN1CCc1c[nH]c2ccccc12 15.4%
COc1ccc(-n2nc3c(N)n[nH]c3cc2=O)cc1 -0.44%
COc1ccc(N2CCN(c3n[nH]c(N)n3)CC2)cc1 0.79%
O=C(CC12CC3CC(CC(C3)C1)C2)NC(=S)NCc1ccccc1 -4.21%
Cc1cccnc1CN1CCN(C(=O)c2cc(COc3ccc4ncccc4c3)on2)CC1 0.97%
Cc1ccccc1NC(=O)c1cnc2ccccn2c1=O 2.31%
O=C(Nc1cccc(C(F)(F)F)c1)c1cccnc1 -1.75%
Cn1ncc(N)c1C(=O)Nc1cccc(C(F)(F)F)c1 1.2%
CSc1nc2nc3c(cc2c(=O)n1-c1ccc(C)cc1)COC(C)(C)C3 3.67%
CCc1ccc(CN(C)C(=O)CCc2nnc(Cc3cccc(C)c3)o2)nc1 -6.64%
Cc1cccc(C)c1NC(=O)CSCC(=O)O 4.91%
Cc1cccc(C)c1NC(=O)CSCCO 0.75%
CCOC(=O)CSc1nc(-c2ccccc2)nc2ccc(C)cc12 2.78%
CC1CN(c2nc(-c3ccccc3)nc3ccccc23)CC(C)O1 (configuration not stated) 4.44%
CCN(CC)c1ccc(/C=c2\sc3nnc(-c4ccccc4Cl)n3c2=O)cc1 1.48%
Cc1ccc(/C=c2\sc3nc(-c4cccs4)nn3c2=O)o1 79.6%
Cc1ccc(/C=c2\sc3nc(-c4ccco4)nn3c2=O)o1 42.2%
CCN(CC)c1ccc(/C=c2/sc3nnc(-c4ccccc4C)n3c2=O)cc1 9.78%
CCc1ccc(NC(=O)C(C)Nc2ccc(S(=O)(=O)NC(C)=O)cc2)cc1 (configuration not stated) 3.98%
O=[N+]([O-])c1cccc(-c2nnn(C34CC5CC(CC(C5)C3)C4)n2)c1 -10.4%
COc1ccc(N(CC(=O)Nc2ccc3c(c2)OCO3)S(=O)(=O)c2ccc(C)cc2)cc1OC -12.9%
COc1ccc2c(c1OC)C(=O)OC2CC(=O)c1ccc(O)cc1 (configuration not stated) 14.4%
COc1ccc(C(=O)CC2OC(=O)c3c2ccc(OC)c3OC)cc1 (configuration not stated) 9.31%
CC(C)n1cc(/C=C2\NC(=O)N(c3cccc(Cl)c3)C2=O)c2ccccc21 -7.4%
O=C(O)Cn1cc(/C=C2\SC(=O)N(c3ccccc3)C2=O)c2ccccc21 15%
CCOc1ccc(Nc2cc(=O)oc3ccccc23)cc1 4.7%
Cc1cccc(N2CCN(S(=O)(=O)c3ccc4c(c3)CCN4C(=O)CCC(=O)O)CC2C)c1 (configuration not stated) -2.93%
CCN(CC)C(=O)CSc1nnnn1-c1ccc(F)c(Cl)c1 -1.03%
Cc1ccc(NC(N)=S)cc1 18.7%
CNC(=S)Nc1ccc(C)cc1 3.68%
O=C(CN1C(=O)C2C3C=CC(C3)C2C1=O)Nc1ccc2nccnc2c1 (configuration not stated) 1.82%
Cc1cc(C=C2C(=O)c3ccccc3C2=O)c(C)n1-c1ccccc1 -3.81%
Cc1cc(C=C2C(=O)c3ccccc3C2=O)c(C)n1-c1ccc(C(=O)O)cc1 18.3%
Cn1c(=O)cc(OCCCC(=O)NCCC2=CCCCC2)c2ccccc21 -10.7%
C=CCn1cccc(C(=O)Nc2ccc(OC)cc2OC)c1=O 21.4%
COc1cccc2c(=O)n(CC(=O)N3CCCCC3)ccc12 33.4%
COC(=O)COc1cccc2c(=O)n(CC(=O)N3CCCCC3)ccc12 12.9%
CCOC(=O)COc1cccc2c(=O)n(CC(=O)N3CCC(C)CC3)ccc12 3.95%
COC(=O)COc1cccc2c(=O)n(CC(=O)N3CCC(C)CC3)ccc12 -7.98%
COc1ccccc1/C=C(\NC(=O)c1ccc(OC)c(OC)c1)C(=O)Nc1cccc([N+](=O)[O-])c1 -33.9%
Cc1ccc(-c2cc(C(=O)NCc3ccco3)no2)cc1 -5.12%
COc1cc(SC)ccc1C(=O)NCCN1CCOCC1 -0.03%
O=C(c1cccc(NS(=O)(=O)c2cccc(F)c2)c1)N1CCN(c2ccccc2)CC1 -9.4%
Cn1c(SCC(=O)Nc2ccc(N3CCOCC3)cc2)nnc1-c1ccccc1 -0.5%
COc1ccc(/C=N/N=C2\SC(CC(=O)O)C(=O)N2c2ccccc2)cc1 (configuration not stated) 33.9%
COc1ccc(/C=N\N=C2/SC(CC(=O)O)C(=O)N2c2ccc(O)cc2)cc1 (configuration not stated) 45.6%
Cc1ccc2cc(C)c3nnc(SCC(=O)N4CCCc5ccccc54)n3c2c1C 1.13%
Cc1cc(C(=O)CN2C(=O)NC3(CCCc4ccccc43)C2=O)c(C)n1Cc1ccccc1 (configuration not stated) 7.63%
CCOc1ccccc1NC(=O)NC1(C(=O)N2CCN3CCCC3C2)CCCCC1 (configuration not stated) 20.5%
Cn1cnnc1SCC(=O)c1ccc(O)c(O)c1 38.8%
CCn1c(SCC(=O)O)nnc1-c1ccccc1 -5.68%
CCn1c(SCC(=O)c2ccccc2)nnc1-c1cccnc1 14.5%
O=C(CSc1nc2ccccc2n1CCc1ccccc1)c1ccc(O)c(O)c1 -0.72%
Cc1cc(SCC(=O)c2ccc(O)c(O)c2)n2nc(C)c(-c3ccccc3)c2n1 16.1%
CCn1c(SCC(=O)c2ccc(C)cc2)nnc1-c1ccncc1 3.05%
Cc1cc(SCC(=O)c2ccc(O)c(O)c2)nc2ccccc12 36.2%
CCn1c(SCC(=O)OC)nnc1-c1ccc(C)cc1 3.28%
Cc1ccc2cc(CN(CC3CCCO3)S(=O)(=O)c3cccc4nsnc34)c(=O)[nH]c2c1 (configuration not stated) -1.29%
O=C(COC(=O)c1ccc[nH]c1=O)NCC1CCCO1 (configuration not stated) -1.42%
Cc1ccc(S(=O)(=O)N2CCN(CC(=O)NC3CCCc4ccccc43)CC2)c(C)c1 (configuration not stated) 5.05%
CC(NC(=O)C(C)N1C(=O)C2C3CC(C(Br)C3Br)C2C1=O)c1ccccc1 (configuration not stated) 10.6%
C=CCOC(=O)C1=C(C)Nc2ncnn2C1c1cc(Br)ccc1F (configuration not stated) -2.3%
Cc1ccc(CSc2nnc(SCC(=O)N/N=C/C=C/c3ccccc3[N+](=O)[O-])s2)cc1 5.78%
S=c1[nH]nc(-c2ccccn2)n1/N=C/c1ccco1 0.92%
CCOc1ccc(C(=O)CN2CCN(S(=O)(=O)c3ccc(F)cc3)CC2)cc1 26.6%
CCOc1ccc(C(=O)CN2CCN(S(=O)(=O)c3ccc(Br)cc3)CC2)cc1 41.1%
CC(C)[C@H](NS(=O)(=O)c1ccc2c(c1)OCCO2)C(=O)OCC(=O)Nc1ccccc1Cl 9.34%
Cc1ccc(C)c(NC(=O)c2ccccc2NS(=O)(=O)c2cc([N+](=O)[O-])ccc2C)c1 31.8%
CC(=O)Nc1ccc(NS(=O)(=O)c2cc([N+](=O)[O-])ccc2C)cc1 1.99%
CCN(CC)CCN(C(=O)c1ccc2c(c1)CCCC2)c1nc2ccc(F)cc2s1 -4.78%
c1ccc(CCNc2nc(-c3ccncc3)nc3ccccc23)cc1 11.8%
CCOC(=O)c1c(-c2ccccc2)csc1NC(=O)C1CCCO1 (configuration not stated) 17.1%
CCc1ccc(-c2csc(NC(=O)C3CCCO3)c2C(=O)OC(C)C)cc1 (configuration not stated) 57.8%
COC(=O)c1c(-c2ccccc2)csc1NC(=O)c1ccco1 4.09%
Cc1ccsc1C(=O)NNC(=O)C1CC=CCC1C(=O)O (configuration not stated) 28%
COC(=O)c1c(-c2cccc(C)c2)csc1NC(=O)C1CCCO1 (configuration not stated) -0.44%
COC(=O)c1sccc1NC(=O)C1CC=CCC1C(=O)O (configuration not stated) 36.4%
CCOC(=O)c1c(-c2ccc(OC)c(OC)c2)csc1NC(=O)C1CCCO1 (configuration not stated) -3.98%
CC(C)OC(=O)c1c(-c2ccc(C(C)C)cc2)csc1NC(=O)C1CCCO1 (configuration not stated) 16.2%
COc1ccc(NC(=O)C2=C(C)NC(=O)NC2c2cccs2)c(OC)c1 (configuration not stated) 2.25%
COc1ccc(OCC(=O)OC2CCCN(C)C2)cc1 (configuration not stated) 3.48%
Cc1c(-c2ccc(Cl)cc2)oc(=O)c2c(N)n(-c3ccccc3)nc12 -7.58%
CCN(c1ccccc1)S(=O)(=O)c1cc(C(=O)OC(C)C(=O)Nc2ccc3c(c2)OCCO3)ccc1C (configuration not stated) -0.98%
Cn1c(SCC(=O)NCCN2C(=O)CSC2=O)nnc1-c1ccccc1 -14.5%
Cc1cc(C)c(-c2c(O)c3cnn(-c4ccccc4)c3[nH]c2=O)c(C)c1 13.5%
Cc1ccc(CC(=O)N2CCOCC2)cc1 0.85%
Cc1ccc2ccccc2[n+]1CCCS(=O)(=O)[O-] 7.83%
COC(=O)c1c(-c2ccccc2)csc1NC(=O)C1CC=CCC1C(=O)O (configuration not stated) 6.75%
COC(=O)c1c(-c2ccc(C)cc2)csc1NC(=S)NC(=O)c1ccc(F)cc1 -17.5%
CCOC(=O)c1c(-c2cccc([N+](=O)[O-])c2)csc1NC(=O)C1CC1 -5.68%
CCOC(=O)c1c(-c2ccc(C)cc2)csc1NC(=O)C1CCCO1 (configuration not stated) -4.23%
CCOC(=O)c1c(-c2cccc([N+](=O)[O-])c2)csc1NC(=O)C1CCCCC1 -7.16%
CCOC(=O)c1c(-c2ccc(F)cc2)csc1NC(=O)C1CC=CCC1C(=O)O (configuration not stated) 3.77%
